# ClpP mod: qHTS Assay for Activators of ClpP | Potency, µM (series often up to 57.5 µM) | 1.9% of 340,000 active | ATP-dependent Clp protease proteolytic subunit (Bacillus subtilis (strain 168)), P80244 | purified B. subtilis ClpP, FRET peptide cleavage, 20 min; active means well fitted falling curve with a large enough effect; inconclusive means small, poorly fitted or top-dose-only effect; inactive means no such curve, though single readings can be large or run the other way; further: the source files actives as falling curves though it sought activators and does not explain the sign; nearly all actives have a fitted effect of over 65% in size
# Target sequence (P80244 whole entry, looked up): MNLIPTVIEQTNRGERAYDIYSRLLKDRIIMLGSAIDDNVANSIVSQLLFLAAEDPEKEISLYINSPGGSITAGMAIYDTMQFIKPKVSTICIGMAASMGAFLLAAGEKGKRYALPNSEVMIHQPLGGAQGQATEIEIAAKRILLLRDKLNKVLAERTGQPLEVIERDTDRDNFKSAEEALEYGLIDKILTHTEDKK
#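 ClpP 10 microg/mL final, pH 8 Tris/KCl buffer with BSA, glycerol, Tween-20; compound pinned in; FRET-FV substrate; RT 20 min; Ex320/Em430; ΔFRET vs ADEP 5.8 microM, DMSO, no enzyme.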
# TDP1 cell noCPT: qHTS for Inhibitors of human tyrosyl-DNA phosphodiesterase 1 (TDP1): qHTS in cells in absence of CPT; DT40 Tdp1-/- hTDP1 cells, no CPT, ATP luminescence, 48 h; Potency, µM (series often up to 46.2 µM), usual class: inhibitors; 15% of 420,000 active; further: nearly all actives have a fitted effect of over 55% in size
#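 Luminescent ATP content (CellTiter-Glo) served as the growth readout. Knockout chicken DT40 cells expressing human TDP1 were exposed to compounds without camptothecin for a minimum 48 hr at 37 °C.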
# D3 ag: agonists of human D3 dopamine receptor. D3R DiscoveRx beta-arrestin cells, luminescence, 90 min. max activation, %. P35462. 0.58% of 410,000 active. AID 652048; in the data active means max activation above about 30%
# Target sequence (P35462 whole entry, looked up): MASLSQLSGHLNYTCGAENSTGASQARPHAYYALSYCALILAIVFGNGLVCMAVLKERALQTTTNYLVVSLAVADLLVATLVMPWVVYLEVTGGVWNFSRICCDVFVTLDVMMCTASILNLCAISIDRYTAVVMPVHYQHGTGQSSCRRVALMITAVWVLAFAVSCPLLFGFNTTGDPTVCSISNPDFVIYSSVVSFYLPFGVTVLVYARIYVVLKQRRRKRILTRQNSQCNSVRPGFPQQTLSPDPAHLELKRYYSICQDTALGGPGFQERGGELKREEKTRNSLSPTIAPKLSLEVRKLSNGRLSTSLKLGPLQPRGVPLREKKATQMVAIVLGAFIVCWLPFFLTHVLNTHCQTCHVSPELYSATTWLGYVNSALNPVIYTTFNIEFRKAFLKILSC
#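 Cells at 1500/well, incubated overnight, then treated with pinned compounds (dopamine as control) for 90 min at 37 degrees C. DiscoveRx reagent added for 30 - 60 minutes at room temperature; luminescence read.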
# IL-1B inflam inh: inhibitors of inflammasome signaling (IL-1 beta secretion); THP-1 LPS/ATP IL-1B secretion, AlphaLISA, 16 h; active compounds read low; activity change, % at 57.5 µM; 4.7% of 360,000 active; AID 743279; in the data active means activity change below about -50%; inconclusive means mostly about -30% to -49%
#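 THP-1 cells pretreated 1 hr with compounds (up to 57.5 uM final), then stimulated with LPS (250 ng/mL final) plus ATP (1.25 mM final); secreted IL-1B measured by AlphaLISA after 16 hr, decreased signal indicating inhibition.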
# TDP1 cell CPT: DT40-hTDP1 cell growth loss with CPT. AID 686979. chicken DT40 Tdp1-/-;hTDP1 cells + 20 nM CPT, ATP luminescence, 48 h. Potency, µM (doses to about 46.2 µM), actives largely listed as inhibitors. 12% of 420,000 active; further: nearly all actives have a fitted effect of over 55% in size
#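 Cell growth measured by CellTiter-Glo luminescence after a minimum 48 h, 37 C compound exposure with 20 nM CPT in Tdp1-knockout DT40 cells stably expressing hTDP1, seeded 400/well; qHTS titration format.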
# D3 antag: blocks the human D3 dopamine receptor | 2.5% of 360,000 active | D3R cells, DiscoveRx beta-arrestin luminescence, antagonist mode; active compounds read low | max response, negative = inhibition, % | AID 652054; in the data active means max response below about -50%; inconclusive means no clear call, values can overlap the other calls
#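 Cells plated overnight at 1500 cells/well, then exposed to library compounds with dopamine controls for 90 minutes at 37 degrees C. DiscoveRx reagent added for 30–60 minutes at room temperature; luminescence read, quantitative HTS format.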
# Numbers stand for hits; – = inactive; ? = inconclusive; · = no result given; [ ] = another dose, or the depositor's remark. In the library only some 21% were active in any assay of this set; here they are far more common. Unless noted, the call rests on the fitted dose curve; in most records, active means well fitted inhibition curve with a large enough effect; inconclusive means small, poorly fitted or top-dose-only effect; inactive means flat fitted curve, though single readings scatter.
SMILES,ClpP mod,TDP1 cell noCPT,D3 ag,IL-1B inflam inh,TDP1 cell CPT,D3 antag
Cc1nn(C)c(C)c1/C=C(/C(=O)C(C)(C)C)n1cncn1,·,23.1µM,–,-57.0,?,–
CCCC(=O)Nc1ccc2c(c1)nc(CN1CCN(C(=O)OCC)CC1)n2C,·,–,–,–,–,–
N#Cc1sc2nc(N3CCCCC3)c3c(c2c1N)CCCC3,28.2µM,?,–,–,–,–
CCN1CCN(Cc2ccc(NC(=O)c3ccc(C)c(NC(=O)c4cccc5[nH]ccc45)c3)cc2C(F)(F)F)CC1,?,13µM,–,-98,12µM,–
CCOc1ccccc1NC(=O)Cn1c(=O)nc(-c2ccccc2F)c2cc(Cl)ccc21,–,21µM,–,·,?,·
COc1cc(-c2cc3nc(NCCN(C)C)ccn3n2)cc(OC)c1OC,?,–,–,–,–,–
OC(c1ccccc1)(c1nc(-c2ccc(F)c(Cl)c2)cs1)C(F)(F)F (configuration not stated),–,16.4µM,–,–,?,–
CCOc1ccc(-n2c(SCC(=O)NC(C)CC)nc3n[nH]c(C)c3c2=N)cc1 (configuration not stated),?,18µM,–,–,?,–
BrC(/C=C\c1ccccc1)=N/Nc1nc(N2CCOCC2)nc(N2CCOCC2)n1,–,10µM,–,–,7.3µM,?
O=C(CCS(=O)(=O)c1ccc(Cl)cc1)N1CCCc2ccccc21,–,–,–,–,–,–
O=C(c1cc(-c2cccs2)nn1-c1ccccc1)N1CCN(S(=O)(=O)c2ccccc2)CC1,·,18µM,–,–,?,–
COc1ccc(-c2cc(C(=O)N(C)Cc3nc4ccccc4c(=O)[nH]3)c3ccccc3n2)cc1OC,–,21µM,–,–,?,–
COc1cccc(-c2cc3c(c(OC)c2)OCCN(Cc2cccn2-c2ccccn2)C3)c1,·,–,·,·,–[9.04 µM],·
Cc1ccc(C(=O)Nc2ccc(C(=O)N3CCCCC3)cc2)o1,–,?,–,?,?,?
O=C(CSc1nc2ccccc2c(=O)n1-c1ccccc1)N1CCC1,–,–,–,–,–,–
O=C1[C@H](Cc2ccccc2)NCCCC[C@H](c2ccc(Cl)cc2)N1Cc1ccc(Cl)cc1,–,18µM,–,?,23µM,–
COc1ccccc1CNCc1cc(Br)ccc1OC,·,16.4µM,–,?,?,–
CC(=O)OCC(=O)Nc1c(C)cc(C)cc1C,–,–,–,–,?,–
CCCSc1ccc([C@@H]2[C@@H]3C(=O)N(CC)C(=O)[C@@H]3[C@]3(C(=O)OC)CCCCN23)cc1,–,21µM,–,–,18µM,–
CCCCn1c(=NC(=O)c2ccco2)c(C(=O)OCC)cc2c(=O)n3cccc(C)c3nc21,–,13µM,–,–,?,–
CCCN1C(=O)c2ccccc2NC1c1ccc(OC)c(COc2cccc(C)c2C)c1 (configuration not stated),–,16µM,·,·,?,·
Cc1ccc(NS(=O)(=O)c2ccc(C(=O)N3CCCC(C(F)(F)F)C3)cc2)cc1 (configuration not stated),–,?,–,–,?,–
CC(=O)N1C[C@H]2CON(C)[C@H]2C[C@H]1c1cccc(N2CCOCC2)c1,–,?,–,–,–,–
O=C1COc2ccc(C(=O)CCl)cc2N1,·,1.6µM,–,-90,5.8µM,–
C/C(=N\NC(=O)c1ccc(O)cc1)c1cccc(NC(=O)c2ccc(Cl)cc2)c1,·,12µM,–,-97,?,–
SMILES,ClpP mod,TDP1 cell noCPT,D3 ag,IL-1B inflam inh,TDP1 cell CPT,D3 antag
Cc1ccc(C)c(NC(=O)c2cnc(N3CCCC3)nc2C)c1,–,?,–,·,–,·
CCCC(CCC)C(=O)Nc1cccc(-c2cn3c(n2)SCC3)c1,–,?,–,–,–,–
CCOc1ccccc1NC(=O)C1CCN(C(=O)Cc2ccccc2)CC1,·,–,–,–,–,–
C=C(CN(C)C)C(=O)c1cc(C)ccc1C,–,1.03µM,–,-101.4,0.581µM,-87.6
CCCCCC(=O)N1C[C@@H](O)[C@H](n2cc(C3CC3)nn2)C[C@@H]1c1ccccc1,–,16.4µM,–,–,?,–
O=c1c(-c2ccc(Cl)cc2)nc2cnc(N3CCOCC3)nc2n1C1CC1,·,–,·,·,–,·
Cc1ccc(S(=O)(=O)c2nc(-c3ccco3)oc2SCC(=O)c2ccc(Cl)cc2)cc1,–,?,–,·,?,·
Cc1cc(OCC(=O)Nc2ccccc2C)no1,–,–,–,–,–,–
COc1cccc(C(=O)Nc2ccccc2-c2nnc(-c3cccc(OC)c3)o2)c1,–,12µM,–,·,9.2µM,·
COc1ncnc2c1ncn2CCCNCC(C)c1ccccc1 (configuration not stated),–,–,–,–,–,–
Cc1nc2ccc(NC(=O)c3cncc(Br)c3)cc2s1,–,?,–,?,?,–
O=C(Cc1ccc(Cl)cc1)Nc1ccc(Br)cn1,–,–,–,–,–,–
CCCN(CCC)C(=O)Cn1c(=O)n(-c2cccc(OC)c2)c(=O)c2c(C)c(C(=O)N(C)C)sc21,–,–,–,·,–,·
CCCCCCCNC(=O)C1(CC2CC(c3ccc(Cl)cc3)=NO2)CCN(C(=O)c2ccccc2)CC1 (configuration not stated),–,?,–,?,?,–
N/C(Cc1nc(-c2ccc(Cl)cc2)cs1)=N/O,–,–,–,–,–,–
O=[N+]([O-])c1ccc(C[n+]2cc(-c3ccccc3)n3c2CCCCC3)cc1,·,12µM,–,–,?,–
CCCCc1[nH]c(=O)c(C#N)c2c1CCCC2,25.1µM,–,–,–,–,–
Cc1cccc(C)c1NC(=O)C1C(c2ccc3c(c2)OCO3)=Nc2ccccc2N1C(=O)c1cccc2ccccc12 (configuration not stated),–,7.3µM,–,–,6.5µM,–
NC(c1ccccc1)c1csc(Nc2ccc(C(=O)NCCCO)cn2)n1 (configuration not stated),–,–,–,–,–,–
COc1ccc(-n2c(SCC(=O)c3ccccc3)nc3c([nH]c4ccccc43)c2=O)cc1,–,–,–,·,–,·
CCOc1ccc(CNC(=O)Cn2c(=O)c3cccn3c3ccc(F)cc32)cc1,–,–,–,·,–,·
OC(c1ccc(F)cc1)c1nc(-c2csc3ccccc23)cs1 (configuration not stated),–,25.9µM,–,–,18.4µM,–
Nc1nc(-c2ccc(F)cc2)cc(C(F)(F)F)n1,?,–,–,–,–,–
CC1=C(C(=O)OCc2ccc3c(c2)OCO3)C(c2ccccc2OCc2ccccc2)NC(=O)N1 (configuration not stated),–,25.9µM,–,-50.3,?,–
